Data taken from PubChem BioAssay AID463173 (ICCB-Longwood Screening Facility, Harvard Medical School, 2010).
The whole screen tested about 52,000 compounds, of which about 4,300 (8.3%) were called active. This is one part of a sample in which actives are shown more often than they occur. Cut-off read from the data, not from the text of the source: active = survival mostly below about 52% (no sharp cut-off); inactive = mostly above about 56%.

These compounds were tested on DeltatarO mutant (assay: growth inhibition of S. aureus wild type versus tarO mutant, primary screen, teichoic acid synthesis inhibitors, RN4220, OD600 (AID 463173)). Details: OD600, 18 h, active compounds read low, screened at 18.75 µg/mL (by protocol).

| SMILES | survival |
| --- | --- |
| COc1ccccc1N1CCN(C(=O)c2cc3c(-c4ccccc4F)nn(C)c3s2)CC1 | 46% (active) |
| COc1nnc(-c2ccc(N3CCCCC3)c(NC(=O)c3ccccc3)c2)c2ccccc12 | 0% (active) |
| CC1=C(C(=O)Nc2cccnc2)C(c2ccccc2)n2nc(SCc3ccccc3)nc2N1 (configuration not stated) | 74% (inactive) |
| O=C(Nc1ccc2nc(SCC(=O)N3CCCC3)sc2c1)c1cccc(Br)c1 | 57% (inactive) |
| O=C(NCc1ccccc1)C(=O)Nc1ccc2nc3n(c(=O)c2c1)CCCCC3 | 88% (inactive) |
| O=c1sc2ccccc2n1CCc1ccccc1 | 104% (inactive) |
| COc1ccc(Nc2ncc(C(=O)Nc3cc(C)ccc3OC)c3ccccc23)cc1 | 50% (inactive) |
| O=C(CCSCc1cnn(-c2ccccc2)c1-n1cccc1)NCc1ccc(Cl)cc1 | 63% (inactive) |
| CC(=O)c1ccc(NC(=O)CCSc2nc(-c3ccco3)cc(C(F)(F)F)n2)cc1 | 46% (inactive) |
| CCOC(=O)c1c(NC(=O)c2ccc(S(=O)(=O)N(CCOC)CCOC)cc2)sc2c1CC(C)(C)NC2(C)C | 78% (inactive) |
| COc1cc(-c2nc(-c3ccccc3)c(-c3ccc(Br)cc3)[nH]2)cc(OC)c1O | 0% (active) |
| COCCCNC(=O)c1ccc2nc(Cc3ccc(OC)cc3)oc2c1 | 69% (inactive) |
| O=C(NCc1ccc(F)cc1Cl)c1ccc(CSCc2ccccc2Cl)o1 | 54% (inactive) |
| Cc1cccc(-n2c(C)nc3cc(C(=O)NCCC4=CCCCC4)ccc32)c1 | 71% (inactive) |
| CC(=O)OC1COC(N2CCc3ccccc32)C(OC(C)=O)C1OC(C)=O (configuration not stated) | 97% (inactive) |
| Cc1cc(C)c(S(=O)(=O)NCCc2sc3nc(-c4ccc(F)cc4)nn3c2C)c(C)c1 | 79% (inactive) |
| Cc1ccc2c(c1)-c1c(cnn1CC(=O)N1CCN(c3cccc(C(F)(F)F)c3)CC1)CO2 | 50% (inactive) |
| COc1cc2c(cc1NC(=O)C(C)Oc1ccc(Cl)cc1Cl)oc1ccccc12 (configuration not stated) | 38% (active) |
| COc1ccc(-c2nc3sc(CCNC(=O)C(=O)Nc4ccc(OC)c(OC)c4)c(C)n3n2)cc1 | 84% (inactive) |
| O=C(Cn1ccc2cc(S(=O)(=O)N3CCCCCC3)ccc21)NCCc1ccccc1Cl | 88% (inactive) |
| CCc1ccc(-c2cn3nc(CC)sc3n2)cc1 | 66% (inactive) |
| CC(=O)Nc1ccc(S(=O)(=O)N2CCC(N3CCN(Cc4ccc(C)cc4)C(=O)C3=O)CC2)cc1 | 83% (inactive) |
| CCOCCCn1c(SCC(=O)Nc2ccc(OC)cc2OC)nc2ccccc2c1=O | 89% (inactive) |
| CC(C)c1ccc(N2C(=O)CS(=O)(=O)C23C(=O)N(Cc2cccc(F)c2)c2ccccc23)cc1 (configuration not stated) | 69% (inactive) |
| O=C(CCCCCn1c(=O)c2sccc2n(CC(=O)Nc2cccc(Cl)c2)c1=O)NCc1ccc2c(c1)OCO2 | 57% (inactive) |

| SMILES | survival |
| --- | --- |
| COc1ccc(C2CC(=O)N(Cc3cccc(F)c3)c3ccccc3S2)cc1 (configuration not stated) | 47% (active) |
| CCN(C(=O)c1c(C)oc2ncnc(N3CCCCC3)c12)c1cc(C)ccc1C | 95% (inactive) |
| NC(CSC1CCCCO1)C(=O)O (configuration not stated) | 73% (inactive) |
| O=C(c1ccccc1)n1nc(-c2ccccc2)nc1NCc1ccc(F)cc1 | 12% (active) |
| COc1ccccc1CNC(=O)C1CCN(c2nnc(C)c3c(C)n(-c4ccccc4)nc23)CC1 | 104% (inactive) |
| Cc1ccn2c(c1)nc(=O)c1cc(S(=O)(=O)N3CCC(C)CC3)c(Cl)cc12 | 87% (inactive) |
| Cc1ccc(-c2nc(CS(=O)(=O)CC(=O)NCc3ccccc3Cl)c(C)o2)cc1 | 56% (inactive) |
| Cc1cc(C)cc(N2C(=O)CS(=O)(=O)C23C(=O)N(Cc2ccccc2)c2ccccc23)c1 (configuration not stated) | 82% (inactive) |
| Cc1cccc(C)c1NC(=O)CSc1nc2ncccc2o1 | 79% (inactive) |
| CCc1ccc(-c2cc(C)no2)cc1S(=O)(=O)Nc1ccc(Cl)cc1 | 68% (inactive) |
| Cc1cc(C)c2c(CC(=O)Nc3ccccc3C(F)(F)F)coc2c1 | 72% (inactive) |
| COc1ccccc1CNC(=O)CSc1ncc2c(n1)-c1ccc(Cl)cc1N(Cc1ccccc1)S2(=O)=O | 32% (active) |
| CN1C(=O)c2ccccc2Sc2ccc(NC(=O)NCc3ccccc3Br)cc21 | 51% (inactive) |
| Cc1ccccc1NC(=O)c1cc2c(-c3ccccc3)nn(-c3ccccc3)c2s1 | 57% (inactive) |
| CCOC(=O)c1ccccc1NC(=O)Nc1cc2c(cc1N1CCCC1)n(C)c(=O)n2C | 108% (inactive) |
| CCCCN(C)CCNC(=O)c1cc2c(=O)n(C)c3ccccc3c2n1C | 90% (inactive) |
| COc1ccccc1CNC(=O)C(=O)NCC(c1cccs1)S(=O)(=O)c1ccc(F)cc1 (configuration not stated) | 80% (inactive) |
| Cc1cc(Br)ccc1NC(=O)c1ccc(NS(=O)(=O)c2c(C)noc2C)cc1 | 59% (inactive) |
| COc1ccc(NC(=O)CCc2nnc3n(C)c(=O)c4sccc4n23)cc1Cl | 78% (inactive) |
| CCCOC(=O)c1ccc(Nc2nc3ccccc3nc2-n2nc(C)cc2C)cc1 | 24% (active) |
| CCOc1ccc(CN2CCN(Cc3ccc4c(c3)c3ccccc3n4CC)CC2)cc1 | 0% (active) |
| CCOc1ccc(CNC(=O)c2sc3nc(C)cc(C)c3c2-n2cccc2)cc1 | 75% (inactive) |
| O=C(NC1CCCCC1)c1ccc(CSc2nc3cccnc3n2Cc2cccc(F)c2)cc1 | 83% (inactive) |
| Cc1ccc(-c2cn3c(n2)sc2cc(C(=O)NC4CCCCC4)ccc23)cc1 | 68% (inactive) |
| CCOC(=O)Cn1nnnc1CN(Cc1cc2c(C)ccc(C)c2[nH]c1=O)C1CCCCC1 | 88% (inactive) |

| SMILES | survival |
| --- | --- |
| Cc1cc(-c2ccccc2)n2nc(-c3ccccc3)cc2n1 | -3% (active) |
| COc1ccc2oc(-c3ccc(C)c(NC(=O)c4ccc(-c5ccccc5[N+](=O)[O-])o4)c3)nc2c1 | 42% (active) |
| CCOC(=O)c1[nH]c(C)c(CCC(=O)Nc2ccccc2C(=O)OC)c1C | 77% (inactive) |
| COc1cc(NC(=O)CC2C(=O)N(c3cccc(C)c3)C(=O)N2Cc2ccco2)cc(OC)c1 (configuration not stated) | 101% (inactive) |
| COC(=O)c1c(C)sc(-c2c(-c3ccc4c(c3)OCCO4)[nH]c3c2c(=O)n(C)c(=O)n3C)c1O | 43% (active) |
| COc1cc2ccccc2cc1C(=O)Nc1ccc2oc(-c3cccc(C)c3)nc2c1 | 25% (active) |
| CN(C)c1ccc(C(CNS(=O)(=O)c2ccc(Cl)cc2)N2CCCC2)cc1 (configuration not stated) | 0% (active) |
| COc1cccc(NC(=O)C2CCCN(S(=O)(=O)c3c(C)nn(C)c3C)C2)c1 (configuration not stated) | 87% (inactive) |
| C/C(=N\NC(=O)CNc1ccccc1)c1ccccc1 | 85% (inactive) |
| CN(C)c1ccc(-c2nc3ccccn3c2Nc2ccc3c(c2)OCCO3)cc1 | 81% (inactive) |
| COc1ccccc1N(CC(=O)NCCSCc1ccccc1)S(=O)(=O)c1ccc(C)cc1 | 41% (active) |
| CC(C)(C)c1ccc(OCC(=O)NC(Cc2c[nH]c3ccccc23)C(=O)O)cc1 (configuration not stated) | 56% (inactive) |
| Cc1c(Cl)cccc1NC(=O)c1cc(S(=O)(=O)N2CCCCC2)cn1C | 99% (inactive) |
| CCOC(=O)c1[nH]c(C)c(CCC(=O)NC(C)c2ccccc2)c1C (configuration not stated) | 83% (inactive) |
| CCOc1ccccc1CNS(=O)(=O)c1ccc(-c2coc(C)n2)cc1 | 94% (inactive) |
| COc1ccccc1Nc1c2c(nc3ccc(NC(=O)c4cccc(F)c4)cc13)CCCC2 | 70% (inactive) |
| Cc1ccc2nc(/C(C#N)=C/c3ccc(-c4ccc(F)cc4F)o3)[nH]c2c1 | 11% (active) |
| CCOc1ccc(C(=O)Nc2cccc(-c3nc4cc(Cl)cc(Cl)c4o3)c2)cc1 | 84% (inactive) |
| CCN(C(=O)Cn1nc(Cc2ccncc2)c2ccccc2c1=O)c1cccc(Cl)c1 | 83% (inactive) |
| CCN(CCCNC(=O)CN1N=C(c2ccccc2)CCC1=O)c1cccc(C)c1 | 124% (inactive) |
| COc1cccc2cc(-c3cn4c(n3)sc3cc(F)ccc34)c(=O)oc12 | 60% (inactive) |
| Cc1ccccc1CNC(=O)c1oc2c(c1C)-c1nn(Cc3ccc(Cl)cc3)cc1CC2 | 73% (inactive) |
| O=C(NC1CCCC1)c1c[nH]c2ccc(S(=O)(=O)Nc3cccc(C(F)(F)F)c3)cc2c1=O | 16% (active) |
| COc1ccc(-c2cc3nc(-c4ccc(C)cc4)cc(C(F)(F)F)n3n2)cc1 | 135% (inactive) |
| COc1ccc(CC(=O)Nc2ccc(-c3nc4ccccc4s3)c(C)c2)cc1 | 69% (inactive) |

| SMILES | survival |
| --- | --- |
| CN(C(=O)c1cc2nc(-c3ccco3)cc(C(F)(F)F)n2n1)C12CC3CC(CC(C3)C1)C2 | 110% (inactive) |
| CCOC(=O)c1ccc(NC(=O)Cc2noc3ccc(C)cc23)cc1 | 45% (active) |
| CCCN(c1ccc(C(C)C)cc1)S(=O)(=O)c1ccc2c(c1)oc(=O)n2CC(=O)OCC | 73% (inactive) |
| Cc1ccc(C)c(N2CCN(C(=O)c3nn(C)c4c3CS(=O)(=O)c3ccccc3-4)CC2)c1 | 49% (active) |
| CC(=O)c1ccc(NC(=O)C2=CC(c3ccc4c(c3)OCO4)=NS(=O)(=O)N2C)cc1 | 103% (inactive) |
| CCOC(=O)c1cc2c(=O)n3ccccc3nc2n(CC2CCCO2)c1=NC(=O)c1ccc(C)cc1 (configuration not stated) | 101% (inactive) |
| COc1cccc(CNC(=O)CCC(=O)N2CC3CCCN3c3ccccc32)c1 (configuration not stated) | 66% (inactive) |
| O=C(CSc1ncc2c(n1)-c1ccc(Cl)cc1N(Cc1ccccc1)S2(=O)=O)Nc1ccc(F)c(F)c1 | 131% (inactive) |
| COc1ccc(N2C(=O)C(C)C(Cc3ccc(C)cc3)C2=O)cc1 (configuration not stated) | 103% (inactive) |
| CC1CCN(c2nc3ccc(C(=O)NCc4ccccc4)cc3s2)CC1 | 77% (inactive) |
| Cc1cc(C)cc(NC(=O)Cc2csc(C)n2)c1 | 39% (active) |
| CCOc1ccc(NC(=O)CN(c2ccc(Cl)cc2C)S(=O)(=O)c2ccccc2)cc1 | 45% (active) |
| COc1cc(C(Nc2ccc(S(=O)(=O)NCC3CCCO3)cc2)C(=O)NC(C)(C)C)cc(OC)c1OC (configuration not stated) | 109% (inactive) |
| Cc1ccc2nc(N(CCCN(C)C)C(=O)c3ccc(Br)s3)sc2c1 | 77% (inactive) |
| CCOc1cc(CN2CCN(S(=O)(=O)c3ccc(C)cc3)CC2)ccc1OC | 171% (inactive) |
| O=C(N/N=C/c1ccc(F)cc1)c1ccc(NC(=O)C2CC2)cc1 | 105% (inactive) |
| Cc1ccc(S(=O)(=O)c2cn(Cc3cccc(C)c3)c3cc4c(cc3c2=O)OCO4)cc1 | 101% (inactive) |
| COc1cc(-c2nnc(SCC(=O)N3CCCc4ccccc43)o2)cc(OC)c1OC | 66% (inactive) |
| COc1cc2nc(C3CCC3)n(N)c(=O)c2cc1OC | 75% (inactive) |
| CC(C)(C)C1CCc2c(sc(NC(=O)c3noc4c3CCCC4)c2C#N)C1 (configuration not stated) | 53% (inactive) |
| COc1ccc(N2CCN(Cc3nc4c(c(=O)[nH]c(=O)n4C)n3Cc3ccccc3F)CC2)cc1 | 119% (inactive) |
| Cc1cccc(Cn2cc(C(=O)Nc3cc(F)ccc3F)ccc2=O)c1 | 74% (inactive) |
